PriA SSB inh: inhibitors of Klebsiella pneumoniae PriA binding to SSB C-terminal tail, primary screen, biochemical, AlphaScreen | AlphaScreen SSBct-PriA binding, biotinylated peptide | inhibition, % at 33 µM | 0.6% of 430,000 active | AID 1272365, 2023; in the data active = inhibition mostly above about 37%, no sharp cut-off; inactive = mostly below about 20%;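 note: plate controls were negative control peptide for no effect and reference peptide for full effect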
BoNT-A LC inh2: BoNT/A light chain protease inhibitors, primary screen, biochemical, flow cytometry, MLPCN library. Botulinum neurotoxin type A light chain protease (Clostridium botulinum A str. ATCC 3502). multiplex microsphere protease substrate cleavage. inhibition, % at 10 µM. 0.17% of 360,000 active. AID 588499, 2011; note: plate controls were buffer without enzyme for full effect and enzyme alone for no effect
BoNT-F LC inh: BoNT/F light chain protease inhibitors, primary screen, biochemical, flow cytometry, MLPCN library | 0.22% of 360,000 active | AID 588497, 2011 | inhibition, % at 10 µM | Multiplex microsphere protease cleavage assay; in the data active = inhibition above about 35%, passing the limit was not always enough; inconclusive = no clear call, values can overlap the other calls; note: plate controls were buffer without enzyme for full effect and enzyme alone for no effect
MazEF act: activators of E. coli MazEF toxin-antitoxin RNase, primary screen, biochemical, fluorescence, uHTS; activation, % at 20 µM; FAM/BHQ RNA-DNA oligo cleavage fluorescence, 5 h; Endoribonuclease toxin MazF (Escherichia coli (strain K12)), P0AE70; 0.32% of 350,000 active; in the data active = activation above about 50%
Anthrax LF prot: Bacillus anthracis LF protease inhibitors, primary screen, biochemical, multiplex microsphere, MLPCN library; Lethal factor (Bacillus anthracis), P15917; multiplex microsphere protease cleavage assay; inhibition, % at 10 µM; 0.12% of 360,000 active; note: plate controls were buffer without enzyme for full effect and enzyme alone for no effect
Bead autofluor: compound fluorescence in toxin protease inhibitor counterscreen. compound autofluorescence counterscreen, microsphere flow cytometry; active compounds read high. fluorescence intensity (concentration not given with the values). 3.1% of 360,000 active. AID 624483; in the data active = fluorescence intensity above about 16000; inconclusive = no clear call, values can overlap the other calls
* hit, by the source's call; ? = inconclusive; . = no result given. Hits are enriched below; roughly 3.3% of the tested compounds scored in any of these assays. Cut-off read from the data, not from the text of the source, unless noted: active = inhibition above about 30%; inconclusive = no clear call, values can overlap the other calls; inactive = below that.

SMILES	PriA SSB inh	BoNT-A LC inh2	BoNT-F LC inh	MazEF act	Anthrax LF prot	Bead autofluor
COc1ccc(-c2nnn(CC(=O)N(CC(=O)NCCC(C)C)c3ccccc3)n2)cc1OC	-12	3	5	4	3	21028*
Cc1cc(C)n(-c2nc3ccccc3c(=O)n2OCC(C)C)n1	-15	2	9	0	2	2829
O=[N+]([O-])c1cccc(-c2nc(-c3cccs3)c(-c3cccs3)[nH]2)c1	-17	0	5	111*	-2	2360
CCOC(=O)Cn1c2ccccc2n2nc(CCC(=O)O)c(=O)nc12	-17	-1	2	4	-3	4836
CC(C)=CCC/C(C)=C/CNC(=O)C[C@H]1C[C@H](C(=O)N2CCCCC2)[C@@]2(CCc3ccccc3)c3[nH]c4cc(-c5ccco5)ccc4c3CCN2C1=O	0	0	-7	75*	-4	4021
CCOC(=O)NC1(C(F)(F)F)C(=O)N(Cc2ccccc2)C2=C1C(=O)CC(C)(C)C2 (configuration not stated)	-6	-4	-8	1	-4	25964*
CSc1ccc(NC(=O)COc2ccccc2)nn1	-6	.	.	.	.	.
CCCCNC(=O)CCNS(=O)(=O)c1ccc(Br)cc1	-8	0	-10	-6	-3	9229
Cc1n[nH]c(C)c1N1C(=O)c2cccc3c(N4CCCCCC4)ccc(c23)C1=O	-29	16	33	670*	-6	20898*
COc1ccc(CNC(=O)C2CCCN(Cc3nc(-c4cccc(C)c4)oc3C)C2)cc1 (configuration not stated)	2	0	2	7	-1	2740
O=c1[nH]c2cc3c(cc2cc1CN(Cc1cccs1)Cc1nnnn1Cc1ccco1)OCCO3	-7	0	-1	1	-5	3579
CN(C)c1ccc(C(=O)Nc2ccc(S(=O)(=O)NC3=NCCCCC3)cc2)cc1	2	1	-1	4	-1	22816*
Clc1nc(-c2ccccn2)n[nH]1	163*	.	.	.	.	.
O=C(CN1CCOCC1)N1N=C(c2cccs2)C[C@H]1c1ccco1	-9	.	.	.	.	.
c1ccc(CSc2nncn2-c2ccccn2)cc1	-1	1	-2	0	-1	22351*
CCc1nnc(NC(=O)c2cc(Cl)ccn2)s1	81*	-3	-9	21	4	3791
O=S(=O)(NCCn1ccnc1-c1ncccn1)c1ccc2c(c1)CCCC2	96*	.	.	.	.	.
O=C(Cn1c(=S)[nH]c2ccccc2c1=O)N1CCC2(CC1)OCCO2	-10	-4	-7	4	-4	24695*
Cc1ccc2nc3sc(C(=O)NCc4ccco4)c(N)c3cc2c1	1	1	-3	82*	-1	2999
Cc1nc2c(C)cccn2c(=O)c1NC(=O)COc1ccc2ccccc2c1	-3	.	.	.	.	.
O=C(O)c1ccc(-c2ccc(/C=c3/sc4nc5ccccc5n4c3=O)o2)cc1Cl	.	32*	?	-90	133*	7041
O=C(C1CC=CCC1)N(CCc1cccs1)C1CCOCC1 (configuration not stated)	5	.	.	.	.	.
CCOC(=O)C1CCc2sc(N)nc21 (configuration not stated)	-13	.	.	.	.	.
CCn1c(=O)cc(OCC(=O)Nc2ccc3c(c2)OCCO3)c2ccccc21	-2	1	1	6	-5	19914*
Cc1cccc(OCc2nnc(NC(=O)Cc3cccs3)s2)c1	3	0	-2	4	-2	16333*
SMILES	PriA SSB inh	BoNT-A LC inh2	BoNT-F LC inh	MazEF act	Anthrax LF prot	Bead autofluor
COc1cc(NS(=O)(=O)c2ccc(NC(=O)c3ccc(C)o3)cc2)nc(OC)n1	-10	?	19	5	-8	16150*
Nc1nc(-c2ccccn2)nc(N)c1Cc1ccccc1F	95*	-2	4	7	4	4620
COc1ccc(NC(=O)CS(=O)(=O)c2ccc(C)cc2)c(OC)c1	-8	-2	10	4	10	3737
N#Cc1nc(-c2ccccc2F)oc1NCc1ccccc1	19	-1	-10	0	3	5810
O=C(NCC(O)(c1ccccc1)C(F)(F)F)c1ccco1 (configuration not stated)	2	.	.	.	.	.
Cc1ccc(-c2csc(N)n2)s1	-4	-2	-1	0	0	20327*
CC12CCC(C(=O)NCCCN3CCOCC3)(C(Br)C1=O)C2(C)C (configuration not stated)	-19	0	6	3	-1	6089
O=C(CCCSc1ccc(NC(=O)c2ccco2)nn1)NCC1CCCO1 (configuration not stated)	-10	.	.	.	.	.
Cc1ccc(-n2c([C@@H]3C[C@H]3c3ccccc3)n[nH]c2=S)cc1	10	0	-3	1	1	2219
COc1ccccc1NC(=O)c1cccnc1	-6	0	-14	8	-5	3025
COc1ccc(CNC(=O)CN(C)S(=O)(=O)c2ccccc2)cc1	4	0	-1	5	-6	4634
CCN(CC)C(=O)c1cnn(-c2ccccc2)c1NC(=O)c1ccccc1F	-10	6	7	3	-4	20443*
Cc1cc(=O)[nH]c(-n2nc(-c3cccs3)cc2NC(=O)C2CC(=O)N(c3ccc(Cl)cc3)C2)n1 (configuration not stated)	-21	.	.	.	.	.
O=C(Nc1nc(-c2ccccn2)cs1)c1ccc(S(=O)(=O)N2CCOCC2)cc1	114*	.	.	.	.	.
CCOC(=O)C(=NNc1ccc([N+](=O)[O-])cc1[N+](=O)[O-])C(=O)OCC	90*	.	.	.	.	.
CCOC(=O)N1CCc2nc(NC(=O)CCCS(=O)(=O)c3ccccc3)sc2C1	-3	.	.	.	.	.
CCOc1cn(C)c(C(=O)Nc2ccccc2SC)cc1=O	0	.	.	.	.	.
CCOC(=O)N1CCN(C(=O)COc2cc(=O)n(C)c3ccccc23)CC1	-12	3	1	4	-3	14898
CC(=O)Nc1ccc(Nc2ncnc3c2cnn3-c2ccccc2)cc1	-14	?	-2	2	2	23123*
CN(C)c1cc2c3ccccc3n(C)c2cc1N	66*	0	-26	1	-20	3434
O=C(NC1(C(F)(F)F)N=C2SCCN2C1=O)c1ccccc1 (configuration not stated)	-10	-2	-3	9	-4	24460*
Cc1cc(Cl)ccc1OCC(=O)Nc1cccc(S(=O)(=O)NC2=NCCCCC2)c1	0	-2	8	1	0	6399
CCC(C)NC(=O)CCNS(=O)(=O)c1ccc(Br)cc1 (configuration not stated)	1	4	2	0	-4	21722*
Cc1nc2ccc([N+](=O)[O-])cc2nc1C	2	-1	-7	5	-3	4052
O=C(Nc1ccc2sccc2c1)C(c1ccccc1)c1ccccc1	-16	.	.	.	.	.
O=C(NC1CCCC1)C1CCN(c2ncnc3c2sc2ncccc23)CC1	-3	.	.	.	.	.
COc1cccc(-n2nnc3c(=O)n(CC(=O)NC4CCCC4)cnc32)c1	-19	1	0	4	0	20217*
O=C(Cc1ccc([N+](=O)[O-])cc1)NN=Cc1ccc([N+](=O)[O-])o1	-4	.	.	.	.	.
CCc1ccccc1NC(=O)CC1S/C(=N\c2nccs2)N(CC)C1=O (configuration not stated)	.	-2	0	-2	-1	17187*
